Molecules are shown by their SMILES.

The first assay deals with Plasmodium falciparum. Kind of assay: GSK_TCMDC: Inhibition of Plasmodium falciparum 3D7 in whole red blood cells, using parasite LDH activity as an index of growth. Test compounds present at 2uM. Format: functional.
As usually defined, the Inhibition is the change of the read-out against control, counted positive when it falls. Low readings indicate a weak effect, high ones a strong effect. On to `O=C(Nc1cccc(-c2ccc(-c3nc4cc(C(F)(F)F)ccc4[nH]3)cc2)c1)Nc1ccc(Cl)c(Cl)c1`, for which the Inhibition amounted to 100%.
Still for that read-out and setting: next, `COc1ccc2nccc([C@@H](O)CN3CCC(NC(=O)c4ccc5nc(-n6cccc6)sc5c4)CC3)c2c1`: 90%; `COc1ccc2nc(NC(N)=NC(=O)Nc3ccccc3)nc(C)c2c1`: 90%.
Compound `Cc1c(S(=O)(=O)Nc2ccc3nccc(N4CCN[C@H](C)C4)c3c2)sc2ccc(Cl)cc12.Cl` yielded an Inhibition of 96%.
The same measure, in the same setting: next, `O=C(Nc1ccccc1)NC1CCN(CCC2(c3ccc(Cl)c(Cl)c3)COCN(C(=O)c3ccccc3)C2)C1` (stereo unspecified): 92%.
`COc1ccc(-c2cccc(NC(=O)c3cccc(F)c3)c2)cc1CN1CCCN(C)CC1.O=C(O)C(F)(F)F` yielded an Inhibition of 100%.
Still for that read-out and setting: next, `CCn1cc(CN2CCCC(C(=O)Nc3ccc(-c4nc5ccccc5[nH]4)cc3)C2)c(C)n1` (stereo unspecified): 100%.
The compound `O=C(Nc1ccccc1)N(Cc1cccc(-c2ccc(CNCCc3ccccc3)cc2)c1)C1CCN(Cc2ccccc2)CC1.O=C(O)C(F)(F)F` gave an Inhibition of 100%.
For `O=C(CCc1c[nH]cn1)Nc1cccc(-c2ccc(-c3nc4ccccc4[nH]3)s2)c1`, the Inhibition is 92%.
Still for that read-out and setting: the same measure for `NS(=O)(=O)c1cccc(Nc2nccc(-c3cnn4ncccc34)n2)c1`: 89%; for `OCCCCCCNc1nc(NCc2ccccc2-c2ccc(C(F)(F)F)cc2)nc(N2CCNCC2)n1`: 89%; for `NC1CCCN(Cc2ccc(-c3ccc(-c4nc5cc(F)ccc5[nH]4)s3)cc2)C1.O=C(O)C(F)(F)F` (stereo unspecified): 100%.
Compound `Cc1cc(N/N=C/c2ccccc2[N+](=O)[O-])c2cc(C(F)(F)F)ccc2n1` returned an Inhibition of 97%.
As to `CC(=O)Nc1cccc(C(=O)Nc2ccc(-c3ccc(-c4nc5cccc(C)c5[nH]4)s3)cc2)c1`, the Inhibition is listed as 93%.
In the case of `COc1nc2c(CCN3CCC(NCc4ccc5c(c4)NCCO5)CC3)c(Cl)cnc2cc1F.Cl`, the Inhibition worked out at 100%.
As to `COc1ccc(-c2cnc3[nH]cc(-c4ccncc4)c3c2)cc1OC`, the Inhibition is recorded as 98%.
On the same count and under the same terms, next, `COc1cc2nc(NCc3cccc(CNC(=O)c4ccc(-c5ccc(C(C)=O)cc5)cc4)c3)nc(N)c2cc1OC.O=C(O)C(F)(F)F`: 100%.
The same measure, in the same setting: next, `O=C(NCc1ccc(F)cc1)Nc1ccc(-c2cccc(-c3nc4cc(C(F)(F)F)ccc4[nH]3)c2)cc1`: 100%.
Take `COc1ccc(N2C(=O)c3c(c4ccccc4n3C)C2c2ccccc2O)cc1` (stereo unspecified): the Inhibition was found to be 96%.
`CC1(C)CCC(C)(C)c2c1ccc(C1CCN(CCCCNC(=O)c3ccc(-c4ccc(C#N)cc4)cc3)CC1)c2O` yielded an Inhibition of 100%.
`CCCNC[C@@H](O)[C@H](Cc1ccccc1)NC(=O)c1cc(NCC)cc(N2CCCC2=O)c1` returned an Inhibition of 100%.
Same read-out and setting: the same measure for `CN1CCN(CCCN(Cc2csc(-c3ccc(CNCc4ccccc4)cc3)n2)C(=O)Nc2cccc(Cl)c2)CC1.O=C(O)C(F)(F)F`: 100%; for `O=C(/C=C/c1ccsc1)N1CCC(CCN2CCC(c3c[nH]c4ccccc34)CC2)CC1`: 88%.
As to `CCOc1ccc(-c2nonc2NC(=O)c2ccc(OC(C)C)cc2)cc1OCC`, the Inhibition is 100%.
On the same count and under the same terms, next, `Cl.FC(F)(F)c1cc(Nc2ncnc3ccc(Br)cc23)ccc1OCc1ccccc1`: 87%; `Cc1nc(-c2cccc(Nc3nccc(NCC(O)c4cccc(C(F)(F)F)c4)n3)c2)cs1` (stereo unspecified): 100%.

In a further assay the test system is Plasmodium falciparum. Kind of assay: GSK_TCMDC: Inhibition of Plasmodium falciparum Dd2 in whole red blood cells, using parasite LDH activity as an index of growth. Test compounds present at 2uM. In kind it is functional.
Compound `COc1ccc2c(Nc3ccc(N4CCN(C)CC4)cc3)cc(C)nc2c1` registered an Inhibition of 9%.
Same read-out and setting: the same measure for `CCOc1cc(C)ccc1C1CCN(CCCCNC(=O)c2cnc(-c3ccc(C(F)(F)F)cc3)[nH]2)CC1`: 97%.
For the compound `CCC(CC)n1cc2c(ccc3nc(N)nc(N)c32)n1`, the Inhibition is reported as 0%.
Same read-out and setting: next, `CC(C)Nc1nc(NCCc2c[nH]cn2)nc(NCc2cccc3ccccc23)n1`: 0%.
Same read-out and setting: next, `COc1cccc2cc(C(=O)N[C@@H](CC(C)C)C(=O)N[C@H](C=NNC(=O)OC(C)(C)C)CC(C)C)oc12`: 57%.
Still for that read-out and setting: the same measure for `CCOC(=O)NC1=NC(=N)N(OCCCOc2cc(Cl)c(Cl)cc2Cl)C(C)(C)N1`: 94%; for `COc1cc(NCCCNCC2c3ccccc3Oc3ccccc32)nc2ccccc12.O=C(O)C(F)(F)F`: 66%.
The compound `Cc1[nH]c(C)c(-c2cccc(-c3ccc(OC(F)(F)F)cc3)c2)c(=O)c1Br` showed an Inhibition of 96%.
The same measure, in the same setting: the same measure for `CCN1CCN(c2cc(C)c3cc(NC(=O)c4cccc([N+](=O)[O-])c4)ccc3n2)CC1`: 73%.
`COc1ccc2[nH]c(C)cc(=NN=Cc3cc(C)ccc3O)c2c1` came in with an Inhibition of 100%.
On the same count and under the same terms, the same measure for `COc1cc2nc(Nc3ccc(Oc4ccccc4)cc3)nc(Nc3ccc(Oc4ccccc4)cc3)c2cc1OC`: 45%.
`Br.CC1(C)N=C(N)N=C(N)N1OCCCOc1cccc(C(=O)O)c1`: the Inhibition amounted to 96%.
For `CN(C)c1ccc(CN2CCCC(CNC(=O)c3ccc(-c4cccc(C(F)(F)F)c4)s3)C2)cc1.O=C(O)C(F)(F)F` (stereo unspecified), the Inhibition is reported as 37%.
Still for that read-out and setting: the same measure for `COc1ccc(Cl)cc1NC(=O)Nc1ccnc2ccccc12`: 44%.
On the same count and under the same terms, next, `O=C(Nc1cccc(-c2ccc(-c3nc4cc(C(F)(F)F)ccc4[nH]3)cc2)c1)Nc1ccc(Cl)c(Cl)c1`: 51%; `COc1ccc2nccc([C@@H](O)CN3CCC(NC(=O)c4ccc5nc(-n6cccc6)sc5c4)CC3)c2c1`: 40%; `COc1ccc2nc(NC(N)=NC(=O)Nc3ccccc3)nc(C)c2c1`: 15%.
On the same count and under the same terms, next, `Cc1c(S(=O)(=O)Nc2ccc3nccc(N4CCN[C@H](C)C4)c3c2)sc2ccc(Cl)cc12.Cl`: 0%; `O=C(Nc1ccccc1)NC1CCN(CCC2(c3ccc(Cl)c(Cl)c3)COCN(C(=O)c3ccccc3)C2)C1` (stereo unspecified): 81%.
In turn, `COc1ccc(-c2cccc(NC(=O)c3cccc(F)c3)c2)cc1CN1CCCN(C)CC1.O=C(O)C(F)(F)F` returned an Inhibition of 78%.
Regarding `CCn1cc(CN2CCCC(C(=O)Nc3ccc(-c4nc5ccccc5[nH]4)cc3)C2)c(C)n1` (stereo unspecified), the Inhibition was 28%.
`O=C(Nc1ccccc1)N(Cc1cccc(-c2ccc(CNCCc3ccccc3)cc2)c1)C1CCN(Cc2ccccc2)CC1.O=C(O)C(F)(F)F` had an Inhibition of 95%.
The same measure, in the same setting: next, `O=C(CCc1c[nH]cn1)Nc1cccc(-c2ccc(-c3nc4ccccc4[nH]3)s2)c1`: 37%; `NS(=O)(=O)c1cccc(Nc2nccc(-c3cnn4ncccc34)n2)c1`: 89%.
`OCCCCCCNc1nc(NCc2ccccc2-c2ccc(C(F)(F)F)cc2)nc(N2CCNCC2)n1` registered an Inhibition of 16%.
Still for that read-out and setting: the same measure for `NC1CCCN(Cc2ccc(-c3ccc(-c4nc5cc(F)ccc5[nH]4)s3)cc2)C1.O=C(O)C(F)(F)F` (stereo unspecified): 98%.
On the same count and under the same terms, the same measure for `Cc1cc(N/N=C/c2ccccc2[N+](=O)[O-])c2cc(C(F)(F)F)ccc2n1`: 39%; for `CC(=O)Nc1cccc(C(=O)Nc2ccc(-c3ccc(-c4nc5cccc(C)c5[nH]4)s3)cc2)c1`: 20%; for `COc1nc2c(CCN3CCC(NCc4ccc5c(c4)NCCO5)CC3)c(Cl)cnc2cc1F.Cl`: 98%.
Take `COc1ccc(-c2cnc3[nH]cc(-c4ccncc4)c3c2)cc1OC`: the Inhibition was found to be 97%.
On the same count and under the same terms, the same measure for `COc1cc2nc(NCc3cccc(CNC(=O)c4ccc(-c5ccc(C(C)=O)cc5)cc4)c3)nc(N)c2cc1OC.O=C(O)C(F)(F)F`: 72%.
The same measure, in the same setting: the same measure for `O=C(NCc1ccc(F)cc1)Nc1ccc(-c2cccc(-c3nc4cc(C(F)(F)F)ccc4[nH]3)c2)cc1`: 92%; for `COc1ccc(N2C(=O)c3c(c4ccccc4n3C)C2c2ccccc2O)cc1` (stereo unspecified): 91%.
On the same count and under the same terms, the same measure for `CC1(C)CCC(C)(C)c2c1ccc(C1CCN(CCCCNC(=O)c3ccc(-c4ccc(C#N)cc4)cc3)CC1)c2O`: 85%; for `CCCNC[C@@H](O)[C@H](Cc1ccccc1)NC(=O)c1cc(NCC)cc(N2CCCC2=O)c1`: 76%.
The compound `CN1CCN(CCCN(Cc2csc(-c3ccc(CNCc4ccccc4)cc3)n2)C(=O)Nc2cccc(Cl)c2)CC1.O=C(O)C(F)(F)F` gave an Inhibition of 67%.
On the same count and under the same terms, the same measure for `O=C(/C=C/c1ccsc1)N1CCC(CCN2CCC(c3c[nH]c4ccccc34)CC2)CC1`: 24%; for `CCOc1ccc(-c2nonc2NC(=O)c2ccc(OC(C)C)cc2)cc1OCC`: 100%.
In turn, `Cl.FC(F)(F)c1cc(Nc2ncnc3ccc(Br)cc23)ccc1OCc1ccccc1` came in with an Inhibition of 9%.
On the same count and under the same terms, the same measure for `Cc1nc(-c2cccc(Nc3nccc(NCC(O)c4cccc(C(F)(F)F)c4)n3)c2)cs1` (stereo unspecified): 99%.
